FBA Mtb inh: Mtb fructose-bisphosphate aldolase inhibition; inhibition, % at 1 µM; 360,000 compounds, 2.3% hits; AID 588726; purified M. tuberculosis FBA, fluorescence read-out; in the data active means inhibition above about 27%
RecA intein inh: inhibitors of M. tuberculosis RecA intein splicing. inhibition, % (no concentration beside the values). P9WHJ3. 290,000 compounds, 0.75% hits. cell-free RecA intein splicing, fluorescence; in the data active means inhibition above about 30%
Mtb UGM inh: blocks M. tuberculosis UGM enzyme; P9WIQ1; 320,000 compounds, 0.06% hits; inhibition, % at 10 µM; AID 504406; purified UGM, fluorescence polarization probe displacement; in the data active means inhibition above about 10%, passing the limit was not always enough
GDH-TPI counter: inhibits GDH-TPI coupling enzymes, artifact for Mtb FBA screen | GDH-TPI coupled enzyme counterscreen, NADH absorbance | inhibition, % at 4.8 µM | 360,000 compounds, 1.2% hits; in the data active means inhibition above about 30%
Vc quorum ag: induces V. cholerae light production without autoinducers | V. cholerae BH1578 lux reporter, luminescence, 6 h | 350,000 compounds, 0.16% hits | activation, % at 18.7 µM; in the data active means activation mostly above about 9.7%, no sharp cut-off
Rv3671c inh: Rv3671c (M. tuberculosis) protease inhibition; P9WHR9; inhibition, % at 5.96 µM; 320,000 compounds, 0.048% hits; AID 2606; in the data active means inhibition above about 38%;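 further: extracellular domain of Rv3671c used as enzyme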
Target sequence (P9WHR9 whole entry, looked up, the tested form may be a part): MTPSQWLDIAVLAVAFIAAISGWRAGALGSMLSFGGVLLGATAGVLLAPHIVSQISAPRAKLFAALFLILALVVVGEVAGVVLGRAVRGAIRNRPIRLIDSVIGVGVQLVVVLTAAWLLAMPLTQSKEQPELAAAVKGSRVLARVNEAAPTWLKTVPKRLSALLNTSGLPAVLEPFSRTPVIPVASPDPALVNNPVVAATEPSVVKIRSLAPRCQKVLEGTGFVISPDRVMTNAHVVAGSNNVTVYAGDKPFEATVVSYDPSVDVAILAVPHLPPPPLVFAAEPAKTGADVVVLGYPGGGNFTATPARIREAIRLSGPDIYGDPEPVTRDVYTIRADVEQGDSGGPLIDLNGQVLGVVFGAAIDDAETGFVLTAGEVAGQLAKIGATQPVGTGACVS
Each line names hits and unclear results; the compound was inactive in the other large screens. The list is not random: actives were taken first. Their share in the collection is about 4.1%.

O=C(/C=C/c1ccco1)NC(=S)Nc1ccccn1	GDH-TPI counter 40.2
CC(C)n1nnnc1SCC(=O)NCc1cccs1	none
Cc1ccccc1OCC(=O)Nc1nnc(-c2ccncc2)s1	GDH-TPI counter 33
Cc1ccc(NC(=S)NCCc2ccccc2)nc1	none
O=C(OCC(=O)N1CCCCCC1)c1ccc[nH]c1=O	none (no result: RecA intein inh)
CCOc1ccccc1CN1CCCC(C(=O)Nc2cccc(-n3cccn3)c2)C1 (centres undefined)	none
Nc1ccc(-c2nc3c(ccc4ccccc43)[nH]2)cc1	FBA Mtb inh active, GDH-TPI counter 42.1
COc1ccc(/C=C/C(=O)c2ccc[nH]2)c(OC)c1OC	none
Cn1ccc(/C=N/N=C2/NC(=O)CS2)n1	GDH-TPI counter 46
CCc1cc(=O)oc2cc(OCC(=O)NCC3CCC(C(=O)O)CC3)ccc12 (centres undefined)	FBA Mtb inh 28
COc1cc(/C=C/C(=O)Nc2nnc(C(C)(C)C)s2)cc(OC)c1OC	none
CC(=O)/C(=C(/O)c1ccccc1)c1nc2ccccc2[nH]1	none (no result: RecA intein inh)
O=C(Cn1c2ccccc2c(=O)c2ccccc21)Nc1ccccc1F	FBA Mtb inh 150
O=C1C=C(Nc2ccccc2)C(=O)c2ccccc21	none
O=C(NCc1cccc(F)c1)c1cccc2c1C(=O)c1ccc(N3CCC(Cc4ccccc4)CC3)cc1S2(=O)=O	Mtb UGM inh 22 (no result: RecA intein inh)
CC(C)C(NC(=O)CN1C(=O)c2cccc3cccc1c23)C(C)C	GDH-TPI counter 35.7
CCOC(=O)C1Oc2ccccc2C(c2ccoc2)=C1C(=O)OC (centres undefined)	none (no result: RecA intein inh, Mtb UGM inh, Rv3671c inh)
CCCC1Cc2[nH]c(=O)c(C#N)cc2CO1 (centres undefined)	FBA Mtb inh 126
O=C(O)c1cccc(Cn2c(Cl)c(/C=N/NC(=O)c3cccc(O)c3)sc2=O)c1	GDH-TPI counter 50
COC(=O)Cc1c(C)c2ccc(OCC(=O)N3CCCC(C)C3)c(C)c2oc1=O (centres undefined)	FBA Mtb inh 120.2
CCOC(=O)c1ccc(NC(=O)NNC(=O)CCc2ccc(OC)cc2)cc1	none (no result: Rv3671c inh)
COc1ccc(S(=O)(=O)c2cnc3ccccc3n2)cc1	RecA intein inh 35
Brc1ccc(-c2cn3ccccc3n2)cc1	none
O=C(CN1C(=O)NC2(CCCCC2)C1=O)NNC(=O)C1CC1	none (no result: RecA intein inh)
COc1cccc2sc(Nc3nnc(-c4cccs4)o3)nc12	none
O=C(c1ccc(OC2CCN(Cc3ccccn3)CC2)cc1)N1CCC[C@H]1CO	none (no result: RecA intein inh)
O=C(COC(=O)c1ccc([N+](=O)[O-])o1)NC1CCCc2ccccc21 (centres undefined)	none (no result: RecA intein inh)
CCOC(=O)/C(=C/c1c[nH]c2ccccc12)NC(C)=O	GDH-TPI counter 38
COC(=O)/C=C1\S/C(=N/N=C/c2ccccc2)NC1=O	GDH-TPI counter 46 (no result: Mtb UGM inh)
CCCCn1nc(C(=O)Nc2ccc3c(c2)OCO3)c2ccccc2c1=O	none (no result: RecA intein inh)
COc1ccc(-c2cc(=O)oc3cc(OCC(=O)N4C[C@H]5C[C@@H](C4)c4cccc(=O)n4C5)ccc23)cc1	none
CCc1ccc(/C=C/C(=O)C2C(=O)c3ccccc3C2=O)cc1	RecA intein inh 33, GDH-TPI counter 39
COc1ccc(S(=O)(=O)N2CCCCC2c2cc(C(=O)Nc3ccccc3)no2)cc1 (centres undefined)	none (no result: RecA intein inh, Mtb UGM inh, Rv3671c inh)
CCOC(=O)c1nc2nc(-c3cccs3)cc(C(F)(F)F)n2n1	FBA Mtb inh 114
Cc1nnc(SCC(=O)N2CCCC(C(=O)c3ccc(Cl)cc3)C2)o1 (centres undefined)	none
Cc1ccc(C(=O)N(Cc2nc(-c3ccc(C)cc3)no2)C(C)C)cc1	none
O=[N+]([O-])c1ccc(Nc2ccccn2)c([N+](=O)[O-])c1	none
CCC(=O)OCOc1ccc(/C=C2/CCC(CN(C)C)C2=O)cc1 (centres undefined)	GDH-TPI counter 32 (no result: RecA intein inh, Mtb UGM inh, Rv3671c inh)
N#CC(C#N)=NNc1ccc(S(=O)(=O)N2CCCC2)cc1	RecA intein inh 30
COc1ccc(C(=O)N/C(=C\c2cn(C)c3ccccc23)C(=O)NCCN2CCOCC2)cc1OC	GDH-TPI counter 44
COc1ccc(C2=NCCn3cccc32)c(OC)c1	GDH-TPI counter 49
C[C@@H]1CCC(=O)N(CC[C@H](Sc2ccc(Br)cc2)c2ccccc2)CC1	none (no result: RecA intein inh)
COc1cc(C(=O)N/C(=C\c2cn(C)c3ccccc23)C(=O)NCCN2CCOCC2)cc(OC)c1OC	GDH-TPI counter 41
C#Cc1ccc(C(=O)Nc2cc(C(N)=O)ccc2N2CCOCC2)cc1	GDH-TPI counter 32
CC1CCCCC1NC(=O)NC(=O)CCl (centres undefined)	RecA intein inh 34
N#C/C(=C/c1cccs1)c1ccccn1	GDH-TPI counter 33
COc1cccc(-n2c(C)cc(/C=C3\C(=N)N4N=C(CC(=O)N5CCOCC5)SC4=NC3=O)c2C)c1	GDH-TPI counter 31
O=S(=O)(c1ccc(Cl)cc1)c1snnc1-c1ccccc1	RecA intein inh 81
CN(C(=O)c1ccc(S(=O)(=O)c2cccc(Cl)c2)c([N+](=O)[O-])c1)C1CCCCC1	RecA intein inh 35
O=C1/C(=C/c2ccc(C(=O)O)cc2)CCC/C1=C\c1ccc(C(=O)O)cc1	GDH-TPI counter 33.3
Brc1ccc(-c2cn3cccnc3n2)cc1	FBA Mtb inh 139 (no result: RecA intein inh)
CCn1c(Cc2ccccc2)nnc1SC(C)C(=O)NC1CC1 (centres undefined)	none
Cc1ccc(-c2nc(=S)c3c(n2CCN2CCOCC2)CC(C)(C)OC3)cc1	none
COCc1[nH]nc2c1C(c1ccnc3ccccc13)C(C#N)=C(N)O2 (centres undefined)	none
CCOC(=O)c1sc2nc(CC(=O)OC)nc(NCC(=O)OC)c2c1C	FBA Mtb inh 126
COc1ccc(C(=O)CSc2nnc3ccccn23)cc1OC	none
CCOc1ccc(-n2c(O)c(C=Nc3ccc(N4CCOCC4)cc3)c(=O)[nH]c2=O)cc1	GDH-TPI counter 32
COc1cc2cc(C(=O)N/N=C/c3ccc(F)cc3)[nH]c2cc1OC	GDH-TPI counter 46
O=C(O)c1ccc(-c2ccc(-c3ccccc3)cc2)s1	FBA Mtb inh 118.1
CC(=O)N(C)c1ccc(NC(=S)Nc2cccc3ccccc23)cc1	none
CC(C)OC(=O)c1cc(C(=O)c2cc(Br)ccc2O)coc1=N	none
O=c1oc(Nc2ccccc2Cl)nc2ccccc12	none (no result: Mtb UGM inh, Rv3671c inh)
COC(=O)CCCNC(=O)c1ccc(S(=O)(=O)NCc2ccco2)cc1	none
Cc1ccc(SCC(=O)N(Cc2nc(-c3ccccc3)no2)C(C)C)cc1	Vc quorum ag 25
Clc1ccc(-c2cn3cccnc3n2)cc1Cl	FBA Mtb inh 70
Cc1ccccc1-n1c(O)c(/C=N/N2CCOCC2)c(=O)[nH]c1=S	none
CCN1C(=O)[C@@H]2C(C(=O)c3cnccn3)=NN[C@@H]2C1=O	GDH-TPI counter 32

Screens deposited in PubChem by several laboratories.
